An excerpt weighted towards active compounds, which were near 2.2% of everything screened.
Ba/F3 V617F tox: loss of viability in JAK2V617F-driven Ba/F3 cells | Ba/F3 EpoR-JAK2V617F viability, ATP luminescence | inhibition, % at 5.6 µM | 220,000 tested, 1.1% active | AID 1446;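 active = inhibition above the campaign mean plus 3 SD over all tested compounds, cut at about 24% in these data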;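 also: cytokine-independent growth of Ba/F3 cells driven by EpoR plus mutant JAK2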
KLF5 inhibitor: kruppel-like factor 5 inhibition. DLD-1 KLF5 promoter-luciferase reporter, luminescence. inhibition, % at 5 µM. 290,000 tested, 0.23% active. AID 1700;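 active = inhibition above a per-plate limit of that plate's mean compound inhibition plus 3 SD, cut at about 60% in these data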;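 also: higher means less KLF5 promoter-driven luciferase light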
APP transl inh: APP translation inhibition; SH-SY5Y APP 5'UTR-luciferase reporter, luminescence; inhibition, % at 2 µM; 190,000 tested, 0.82% active;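 active = inhibition above a set limit, derived from the sample mean plus 3 SD, cut at about 45% in these data; inconclusive = one replicate passes the limit while the other fails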
aSyn 5UTR inh: MLPCN primary screen, SNCA 5' untranslated region; inhibition, % (tested at 7.5 µM); alpha-synuclein 5'UTR reporter, inhibitor activity; 300,000 tested, 0.82% active; in the data active = inhibition above about 60%; inconclusive = no clear call, values can overlap the other calls;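 also: H4 neuroglioblastoma cells stably carrying SNCA 5'UTR luciferase fusion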
IEC-6 tox: counter-screen for KLF5 inhibitors: cytotoxicity in IEC-6 cells. IEC-6 cytotoxicity, luminescence viability. inhibition, % at 5 µM. 290,000 tested, 0.78% active; in the data active = inhibition above about 22%
BaF3 tox: reduces parental Ba/F3 cell viability, JAK2V617F counter-screen. CellTiter-Glo ATP luminescence. inhibition, % at 5.6 µM. 220,000 tested, 1.1% active. AID 1486;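 active = inhibition above a per-campaign cutoff, the mean inhibition of all tested compounds plus 3 SD, cut at about 27% in these data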
Each line names hits and unclear results; the compound was inactive in the other large screens.

CCCNC(=O)c1ccc2snnc2c1	none
COc1ccc(CNC(=O)COC(=O)CCOc2ccccc2)cc1	none
COc1ccc(CNCC(O)COc2cccc3c2OC(C)(C)C3)cc1 (stereo not given)	BaF3 tox 28.7
Cc1ccc(C2(c3ccc(C)cc3)CC2C(=O)NC(C)C)cc1 (stereo not given)	none (no result: Ba/F3 V617F tox, APP transl inh, BaF3 tox)
CCOC(=O)C1(Cc2ccccc2C)CCCN(C(=O)c2ccc(CSC)o2)C1 (stereo not given)	none (no result: Ba/F3 V617F tox, APP transl inh, BaF3 tox)
CCOc1ccccc1C(=O)N(CCC(=O)OC)c1ccccn1	none
COc1cc(/C=N/NC(N)=S)ccc1OC(=O)c1ccc(C)cc1	none
CC(=O)O[C@H]1C(=O)[C@@]2(C)[C@H]([C@H](OC(=O)c3ccccc3)[C@]3(O)C[C@H](OC(=O)[C@H](O)C(NC(=O)c4ccccc4)c4ccccc4)C(C)=C1C3(C)C)[C@]1(OC(C)=O)CO[C@@H]1C[C@@H]2O (stereo not given in full)	aSyn 5UTR inh 72.3 (no result: Ba/F3 V617F tox, KLF5 inhibitor, APP transl inh, IEC-6 tox, BaF3 tox)
CCOC(=O)c1c(C)nn(-c2ccc(NC(=O)/C=C/C(=O)O)cc2)c1C	aSyn 5UTR inh 92.4 (no result: APP transl inh)
O=C(CN1CCOCC1)NCc1cc([N+](=O)[O-])ccc1O	none (no result: Ba/F3 V617F tox, APP transl inh, BaF3 tox)
COc1ccc(CCNC(=O)c2cc3cc(F)ccc3nc2C)cc1OC	none (no result: Ba/F3 V617F tox, KLF5 inhibitor, APP transl inh, IEC-6 tox, BaF3 tox)
C=CCNC(=O)/C(=C\c1ccco1)NC(=O)c1ccco1	none (no result: Ba/F3 V617F tox, APP transl inh, BaF3 tox)
Cc1ccccc1N/N=C/c1sc(=O)n(Cc2cccc(C(=O)O)c2)c1Cl	none (no result: APP transl inh)
COc1ccc2c(c1)NC(C)(C)C=C2C	none
Cc1cc(C)c(NC(=O)CNC(=O)COC(=O)CNC(=O)c2ccc(Cl)cc2Cl)c(C)c1	none (no result: Ba/F3 V617F tox, KLF5 inhibitor, APP transl inh, IEC-6 tox, BaF3 tox)
Cc1nn(Cc2ccc(Cl)c(Cl)c2)c(C)c1NC(=O)c1cc(-c2ccc3c(c2)OCO3)on1	APP transl inh 52, aSyn 5UTR inh 66
COc1ccc(-c2c[n+]3c(n2-c2ccccc2)SCC3)cc1OC	Ba/F3 V617F tox 46, BaF3 tox 77
COc1ccc(CCNC(=O)c2ccc3c(c2)OCCO3)cc1	none
COc1ccc(-c2c[n+]3c(n2-c2ccccc2)CCCCC3)cc1	Ba/F3 V617F tox 76, BaF3 tox 64
CCCNC(=O)COc1ccc(-c2nn(C)c(=O)c3ccccc23)cc1	none (no result: Ba/F3 V617F tox, APP transl inh, BaF3 tox)
NC1=C(c2ccccc2)C(=O)NC1=O	none (no result: Ba/F3 V617F tox, APP transl inh, BaF3 tox)
CCOC(=O)C1=C(C)N=c2s/c(=C\c3cccn3C)c(=O)n2C1c1cccc(OC)c1OC (stereo not given)	BaF3 tox 96.0
N#CC1=C(N)Oc2cc(N)ccc2C1c1ccsc1 (stereo not given)	none
O=C(Nc1ccc2oc(-c3cccnc3)nc2c1)c1ccc([N+](=O)[O-])o1	APP transl inh 60
O=C(NNc1cc(N2CCOCC2)nc(N2CCOCC2)n1)c1ccc(Cl)c(Cl)c1	none
CCCCn1c(N)c(N(CCOC)C(=O)c2cc(S(=O)(=O)N3CCCCC3)ccc2C)c(=O)[nH]c1=O	none (no result: Ba/F3 V617F tox, KLF5 inhibitor, APP transl inh, IEC-6 tox, BaF3 tox)
CCCCCCCCCCn1c2c(c(=N)c3c1CCC3)CCC2	Ba/F3 V617F tox 99, aSyn 5UTR inh 71, IEC-6 tox 56, BaF3 tox 96
O=C(CC1C(=O)NCCN1Cc1ccccc1C(F)(F)F)NCCc1ccccn1 (stereo not given)	BaF3 tox 80.0
O=C1OCCC1Sc1nnc(-c2ccc(Cl)cc2Cl)o1 (stereo not given)	aSyn 5UTR inh 89.5 (no result: APP transl inh)
O=C1C(=C2SCCCS2)CC/C1=C\c1ccc(F)cc1	aSyn 5UTR inh 119.4
Cc1cc(C)c2nc(Cl)c(CN(Cc3ccco3)C(=O)Nc3ccccc3C)cc2c1	APP transl inh 57
COc1ccccc1N=C(C)C1=C(O)CC(c2ccccc2)CC1=O (stereo not given)	APP transl inh 91.6, aSyn 5UTR inh 121.7
O=C(NN=C1CCCC1)c1n[nH]c2c1CCC2	APP transl inh 94
C=C1C(=O)C=C2CN(C(=O)c3ccccc3)[C@@](Cc3ccc(F)cc3)(C(=O)OC)[C@@H]12	Ba/F3 V617F tox 97, APP transl inh 96, aSyn 5UTR inh inconclusive, IEC-6 tox 27, BaF3 tox 92
O=C(Nc1ccc(CN2CCCCC2)cc1)Nc1ccccc1Cl	BaF3 tox 59.2
CCOc1cc(N2CCOCC2)c(OCC)cc1NC(=O)c1cc(-c2ccco2)nc2ccccc12	APP transl inh 48.8, aSyn 5UTR inh 113.9
BrC(/C=C\c1ccccc1)=N/Nc1nc(N2CCOCC2)nc(N2CCOCC2)n1	none
CCCCCCCCCCOC(=O)Cn1c(COc2cccc(C)c2)[n+](C)c2ccccc21	aSyn 5UTR inh 64.8 (no result: Ba/F3 V617F tox, APP transl inh, BaF3 tox)
COc1ccc(S(=O)(=O)NCc2ccncc2)cc1NC(=O)c1ccc(Cl)cc1	none (no result: Ba/F3 V617F tox, KLF5 inhibitor, APP transl inh, IEC-6 tox, BaF3 tox)
O=C(CCCN1C(=O)/C(=C/c2ccccc2Cl)SC1=S)NNC(=O)c1ccccc1	aSyn 5UTR inh 62
CC1=NN(C(N)=S)C(=O)C1N=Nc1ccc(O)cc1 (stereo not given)	Ba/F3 V617F tox 37, BaF3 tox 58
COc1ccc(N2CCN(CC(O)COc3ccccc3[N+](=O)[O-])CC2)cc1 (stereo not given)	none
COc1ccc(C(=O)Nc2cccc(C(=O)N/N=C/c3ccc(OC)cc3OC)c2)cc1	aSyn 5UTR inh 83 (no result: Ba/F3 V617F tox, APP transl inh, BaF3 tox)
CCOc1ccc2nc(N/C(N)=N/C(=S)Nc3ccc(C)c(C)c3)nc(C)c2c1	none
COc1cc(/C=C/C(=O)O)cc(S(=O)(=O)NCc2ccco2)c1OC	BaF3 tox 90.0
Cc1ccc(C(=O)NNc2cc(N3CCCC3)nc(N3CCCC3)n2)cc1	aSyn 5UTR inh 73.7
CCCCCCCCCC(=O)N/N=C(\C)c1cccnc1	none
CCOc1cc(N2CCOCC2)c(OCC)cc1NC(=O)COc1ncnc2ccccc12	none
Cc1cc(OCc2cc(C(=O)N(C)C3CCOC3)no2)cc(C)c1Cl (stereo not given)	none (no result: Ba/F3 V617F tox, APP transl inh, BaF3 tox)
COC(=O)c1ccccc1NC(=O)CSc1nc(-c2ccco2)cc(C(F)(F)F)n1	APP transl inh 73 (no result: aSyn 5UTR inh)
O=C(N/N=C\c1cc(Cl)ccc1O)c1ccc(S(=O)(=O)N2CCCCC2)cc1	APP transl inh 73.0, aSyn 5UTR inh 112.5
Cc1cc(NC(=O)CSc2nnc(-c3ccc(O)cc3)o2)no1	none (no result: APP transl inh)
COc1ccc(N(Cc2cc3ccccc3[nH]c2=O)S(=O)(=O)c2ccc(OC)cc2)cc1	none (no result: Ba/F3 V617F tox, APP transl inh, BaF3 tox)
Cc1ccc(C#N)c(SCc2nnc(-c3ccc(Cl)cc3)o2)n1	aSyn 5UTR inh 90
O=C(CCc1ccc(S(=O)(=O)NCCc2ccccc2)cc1)Nc1ccc2c(c1)OCCO2	APP transl inh 75
CN(C)NC(=O)C12CCC(C)(C(=O)O1)C2(C)C (stereo not given)	none
Cc1ccc(SCC(=O)OCC(=O)NCCC2=CCCCC2)cc1	none (no result: Ba/F3 V617F tox, KLF5 inhibitor, APP transl inh, IEC-6 tox, BaF3 tox)
O=C(Nc1ccc(F)cc1)Nc1ccc(N2CCCC2)c(S(=O)(=O)Nc2ccccc2Cl)c1	none
C#CC[N+](C)(C)CCCCCCCC	Ba/F3 V617F tox 65.7, BaF3 tox 42.8
O=C(Sc1ccc(Cl)cc1)c1ccccn1	none (no result: Ba/F3 V617F tox, KLF5 inhibitor, APP transl inh, IEC-6 tox, BaF3 tox)
CCCc1n(CC(O)COCC2CC=CCC2)c2ccccc2[n+]1C (stereo not given)	Ba/F3 V617F tox 33.0, BaF3 tox 65.9
O=C1c2ccccc2C(=O)c2c1oc(C(F)(F)F)c2C(=O)c1ccccc1	aSyn 5UTR inh 100.9
CCCCn1c(N)c(N(CC(C)C)C(=O)CSCC(=O)Nc2ccc(OC)cc2)c(=O)[nH]c1=O	none (no result: Ba/F3 V617F tox, KLF5 inhibitor, APP transl inh, IEC-6 tox, BaF3 tox)
NC(=O)c1cc(Br)cc(C2CCCCC2)c1O	aSyn 5UTR inh 86.8 (no result: APP transl inh)
Nc1ccc(N2CCCCCC2)cc1	Ba/F3 V617F tox 43, BaF3 tox 59 (no result: aSyn 5UTR inh)

Screens from PubChem.
